# Screening results (PubChem)
# Compounds with a hit are over-represented: about 2.9% of the library has one in this group of screens.
# FID counter – displaces DNA intercalator in HCV helicase counter-screen; DNA fluorescent intercalator displacement, fluorescence; inhibition, % at 7.9 µM; hit rate 0.17% among 290,000; AID 1845; in the data active = inhibition above about 37%;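 also: 0% = vehicle and 100% = reference compound; higher means more ethidium bromide displaced from hairpin DNA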
# MEKK2 mut-MEK5 – signal of MEK5 binding to mutant human MEKK2 PB1 domain; AID 1530; percent response, % at 10 µM; hit rate 0.35% among 290,000; bead flow cytometry, Alexa488-MEK5 binding to MEKK2 mutant; in the data active = percent response above about 24%, passing the limit was not always enough
# dFosB activator – activators of mouse delta FosB homodimer; P13346; purified delta FosB, TAMRA-CDK5 oligo fluorescence polarization; percent of positive-control signal above neutral wells; activation, % at 25 µM; hit rate 0.99% among 340,000;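 active = mean activation above about 17%, with every replicate also reaching it, limit read from the data, passing the limit was not always enough; inconclusive = only one of the two conditions met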
# MEKK3 PB1 HTS – raises or lowers MEK5 binding to the human MEKK3 PB1 domain | Q99759 | bead-based flow cytometry, Alexa488-MEK5 binding to MEKK3; actives lie on both sides; 0 = blocked by unlabeled MEK5, 100 = vehicle | binding response (% of control), % at 10 µM | hit rate 1.4% among 290,000 | AID 1529;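 active = binding response more than 3 SD above or below the average of its plate-row segment, actives on both sides; inconclusive = wells at one plate position flagged as instrument error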;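 also: Alexa488 bead fluorescence after subtracting the streptavidin-only scavenger bead signal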
# Target sequence (Q99759 whole entry, looked up, the tested form may be a part): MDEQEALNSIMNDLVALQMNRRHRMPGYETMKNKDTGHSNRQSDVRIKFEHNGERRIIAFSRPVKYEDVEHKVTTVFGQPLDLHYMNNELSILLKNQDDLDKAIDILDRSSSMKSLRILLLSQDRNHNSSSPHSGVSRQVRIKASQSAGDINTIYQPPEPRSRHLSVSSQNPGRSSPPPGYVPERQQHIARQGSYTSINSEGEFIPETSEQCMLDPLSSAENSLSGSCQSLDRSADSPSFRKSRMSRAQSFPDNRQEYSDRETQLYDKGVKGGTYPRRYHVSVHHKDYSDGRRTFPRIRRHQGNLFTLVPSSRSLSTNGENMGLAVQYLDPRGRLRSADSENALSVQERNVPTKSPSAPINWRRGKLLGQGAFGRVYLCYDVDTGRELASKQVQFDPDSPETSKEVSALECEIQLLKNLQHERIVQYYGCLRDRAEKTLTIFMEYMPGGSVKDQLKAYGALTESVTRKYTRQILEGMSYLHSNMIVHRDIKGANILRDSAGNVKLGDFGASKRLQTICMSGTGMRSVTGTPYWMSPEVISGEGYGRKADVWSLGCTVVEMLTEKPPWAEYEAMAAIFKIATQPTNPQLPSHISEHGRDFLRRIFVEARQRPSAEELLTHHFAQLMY
# MEKK2wt PB1 HTS – raises or lowers MEK5 binding to wildtype human MEKK2 PB1 domain. Q9Y2U5. bead flow cytometry, Alexa488-MEK5 binding to MEKK2 WT; actives lie on both sides. binding response (% of control), % at 10 µM. hit rate 1.1% among 290,000. AID 1531; in the data active = binding response below about 67% or above about 130%; inconclusive = no clear call, values can overlap the other calls; inactive = in between
# MEKK2wt confirm – raises or lowers MEK5 binding to wildtype human MEKK2, retest; hit rate 2.4% among 5,900; shares compounds with MEKK3 PB1 HTS; AID 1892; bead flow cytometry, Alexa488-MEK5 binding to MEKK2 WT; actives lie on both sides; binding response (% of control), % at 10 µM; in the data active = binding response below about 16% or above about 210%; inactive = in between
# MEKK2mut confirm – signal of MEK5 binding to mutant human MEKK2, retest; shares compounds with MEKK3 PB1 HTS; bead flow cytometry, Alexa488-MEK5 binding to MEKK2 mutant; percent response, % at 10 µM; hit rate 2% among 5,900; in the data active = percent response mostly above about 71%, no sharp cut-off; inactive = mostly below about 38%;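 also: higher means compound restores mutant binding toward wildtype level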
# MEKK3 confirm – confirmation of inhibitors of MEK5 binding to human MEKK3 | shares compounds with MEKK3 PB1 HTS | bead flow cytometry, Alexa488-MEK5 binding to MEKK3; stronger effect = lower value | binding response (% of control), % at 10 µM | hit rate 1.8% among 5,900 | AID 1894;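 active = binding response below 72% of control, or above a set upper limit, though filed actives all read lower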;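 also: 100% = DMSO only wells and 0% = binding blocked by excess unlabeled MEK5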
# Numbers without * were called inactive; ? = inconclusive; nt = no result given; ! = not active in a repeat; [ ] = remark or other dose.
SMILES,FID counter,MEKK2 mut-MEK5,dFosB activator,MEKK3 PB1 HTS,MEKK2wt PB1 HTS,MEKK2wt confirm,MEKK2mut confirm,MEKK3 confirm
C#CCOCCOCCOCCNc1nc(N2CCN(C(=O)C([C@@H](C)CC)n3cc(C(N)COC(=O)C(F)(F)F)nn3)CC2)nc(N2CCN(C(=O)[C@H](CCCCN)n3cc(C(N)[C@H](C)CC)nn3)CC2)n1 (some centres not stated),nt,62.0*,nt,116.0,304.0*,237.0*,86.0*,114.0
CC(C)C(OC(=O)c1cc2sccc2n1C)C(=O)NCC1CCCO1 (configuration not stated),-27.5,-26.0,4.4,1.0*[inhibitor],-2.0*[inhibitor],97.0,-9.0,98.0
Cc1ccc(N2CC(C(=O)NCCc3ccc(S(N)(=O)=O)cc3)CC2=O)cc1 (configuration not stated),-8.7,-14.0,1.3,77.0*[inhibitor],86.0,105.0,2.0,103.0
CN(C)CCCN(C(=O)c1ccc2c(c1)CCCC2)c1nc2c(F)cccc2s1,8.5,4.0,-11.0,91.0,121.0,nt,nt,nt
CCOC(=O)C1=C(C)Nc2ccccc2N=C1NC(=O)c1ccc(Cl)c(S(=O)(=O)N2CCCC2)c1,-35.1,1.0,-4.4,104.0,102.0,nt,nt,nt
COC(=O)CCC(=O)OC1(C)C(=O)C2=CN(CC(C)C)C(c3ccc(OC)cc3)=CC2=C(Br)C1=O (configuration not stated),nt,1.0,nt,88.0,-7.0*[inhibitor],83.0,-12.0,71.0*
O=C(Cc1cccs1)Nc1nc2c(s1)CCCC2,0.8,-19.0,-4.3,51.0*[inhibitor],64.0,100.0,-2.0,96.0
COc1ccc(-c2n[nH]c(=S)n2-c2ccc(Br)cc2)cc1OC,-26.1,2.0,0.8,103.0,101.0,nt,nt,nt
CC(C)Nc1nc(Oc2ccc(=O)n(-c3ccccc3)n2)nc(N(C)C)n1,-36.6,5.0,2.3,98.0,98.0,nt,nt,nt
N#Cc1sc2nc(-c3ccccc3)cc(-c3ccco3)c2c1N,-4.0,-1.0,-18.5,95.0,89.0,nt,nt,nt
Cc1cc(C(C)(C)C)ccc1OCCOCCN1CCCC1,16.1,1.0,-2.2,136.0*,110.0,108.0,-2.0,100.0
COc1ccc(CN(C)C(=O)c2ccncc2)c(OC)c1,-6.4,-4.0,-0.9,100.0,95.0,nt,nt,nt
COc1cc2c(cc1NC(=O)c1ccc3c(c1)OCO3)oc1ccccc12,-1.0,-34.0,-3.9,99.0,-5.0*[inhibitor],95.0,-4.0,99.0
CCCn1c(SCC(=O)NC(=O)Nc2ccc(C)cc2C)n[nH]c1=O,-6.6,-18.0,-2.5,0.0*[inhibitor],-5.0*[inhibitor],111.0,5.0,114.0
O=C(NNC1=NCCN1Cc1ccccc1)c1cccc(C(F)(F)F)c1,3.7,25.0,-6.5,128.0*,128.0,99.0,-2.0,96.0
CCOc1ccc(-n2c(SCC(=O)Nc3nccs3)nc3c(c2=O)SCC3)cc1,4.1,7.0,-5.5,107.0,107.0,nt,nt,nt
COc1cc(/C=N/N=C(/N)c2nonc2N)cc(Br)c1OCc1ccccc1C,-7.9,-6.0,13.7,100.0,97.0,nt,nt,nt
COc1cccc(CC(=O)Nc2nc3ccccc3[nH]2)c1,-2.9,112.0*,-8.8,96.0,nt,109.0,4.0,105.0
COc1ccc(NC(=O)CSc2nc3nc(-c4cccs4)cc(C(F)(F)F)c3c(=O)[nH]2)c(OC)c1,-5.2,0.0,-4.0,106.0,100.0,nt,nt,nt
COc1ccc(CNCCC(c2ccc(OC(C)C)cc2)c2ccccc2OC)cc1 (configuration not stated),22.3,47.0*,-3.8,112.0,193.0*,181.0,41.0,111.0
CC1(N2CCCCC2)C(=O)c2ccccc2C1=O,0.9,0.0,3.3,138.0*,106.0,106.0,2.0,103.0
CN(CC(=O)Nc1ccc(Cl)c(C(F)(F)F)c1)C(=O)/C=C/c1ccco1,-13.9,-1.0,-13.0,102.0,101.0,nt,nt,nt
O=C(COC(=O)c1ccc(F)cc1Cl)NC1CCCCCCC1,nt,nt,-9.8,nt,nt,nt,nt,nt
